Bioassay records from PubChem.
Many of the other results were omitted from the sample, so hits are more common in it than they were.
Pf Dd2 inh: blocks in vitro growth of P. falciparum Dd2 | P. falciparum Dd2 growth, SYBR Green, 72 h | Potency, µM (titrated, usually from 28.9 µM), for inactives: at the highest dose activity, negative = inhibition, actives largely listed as inhibitors | 4.3% of 120,000 active | AID 1347417; active means well fitted inhibition curve with a large enough effect;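 further: plate controls were DMSO vehicle for no effect and reference drug for full effect; nearly all actives have a fitted effect of over 65% in size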
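Infected erythrocytes (Dd2, 0.3% parasitemia, 2.5% hematocrit final) are added to compound in RPMI-1640/Albumax II medium, grown 72 h at 37C in low oxygen, then lysed with saponin/Triton-X containing SYBR Green and read by fluorescence.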
* = called active by the depositor; i = inactive; [ ] = dose if it differs, or a comment. Potency means the concentration at half of the fitted maximal effect.

SMILES	Pf Dd2 inh
COc1ccc(-c2ccc3c(c2)C(=O)N2CC[C@H](NS(=O)(=O)c4cccs4)[C@H]2C(=O)N3)cc1	11µM*
COc1ccccc1C(=O)N1CCC(c2c[nH]c3ccccc23)(c2c[nH]c3ccccc23)CC1	3.5µM*
CCC(Sc1nc2ccccc2c2nc(CCc3c(C)n[nH]c3C)nn12)C(=O)Nc1ccc(F)cc1 (stereo not given)	7.9µM*
CN1C(=O)C2(SCC(=O)N2c2ccc(Cl)cc2)c2ccccc21 (stereo not given)	i
Cc1ccc(C)c(S(=O)(=O)N(C)CC2CCOCC2)c1	-12%
COc1ccc(C2=NS(=O)(=O)N(C)C(C(=O)Nc3cc(C)ccc3O)=C2)cc1OC	-6%
COc1nc2c(cc1CNC(=O)C1COCCO1)C(=O)N(C1CCCC1)C2 (stereo not given)	-19%
Nc1nnnn1CC(=O)N[C@@H]1COCC[C@@H]1Oc1ccc(F)cc1	-7%
NCCC(=O)N1Cc2ccccc2CC2(CCCCN2CC2CCNCC2)C1 (stereo not given)	18%
CCCc1ccc(S(=O)(=O)N2CCC(n3cnnc3C)CC2)cc1	-28%
Cc1noc(C)c1CC(=O)NCC12CCC=C1NC(=O)CC2 (stereo not given)	12%
NC(=O)[C@H](Cc1cccs1)NC(=O)C1=C[C@@H](NC(=O)c2cccnc2)[C@@H](O)[C@H](O)C1	45%[44.1 µM]
COc1ccc(-c2nc3c(c(=O)[nH]2)CCNC3)cc1	-10%
O=C(c1ccccc1OCC1CCCN(C2CCCCC2)C1)N1CCOCC1 (stereo not given)	-24%
OC(c1ccccc1)c1nc(Nc2ccc(Cl)cc2F)n[nH]1 (stereo not given)	i
COc1ccc(CN2C(=O)COC[C@H]2C(=O)Nc2ccc(F)c(F)c2)cc1OC	11%
COCCn1ncc(N2CCCC(CC(=O)NCCc3c[nH]c4ccccc34)C2)cc1=O (stereo not given)	-6%
COc1ccccc1CNC(=O)c1ccc(CSc2nc3ccncc3n2Cc2cccc(F)c2)cc1	3.5µM*
CCCS(=O)(=O)N1CCCN(Cc2ccncc2)C(c2ccccc2)CC(=O)NCC1 (stereo not given)	14µM*
CCOC(=O)C1CCCN(C(=O)C2CCN(c3nnc(C)c4c(C)n(-c5ccccc5)nc34)CC2)C1 (stereo not given)	10µM*
CC(=O)c1cccc(N2C(=O)[C@@H]3[C@@H](CCN3C(=O)C(C)(C)C)N(Cc3cccc(F)c3)C2=O)c1	i
CCOC(=O)c1c(NC(=O)c2ccc(S(=O)(=O)N(C)C)cc2)sc2c1CCN(C)C2	i
O=C(N[C@H](c1cccs1)C1CC(O)C1)c1n[nH]c2c1COCC2 (stereo not given in full)	-13%
Cc1ccccc1C(=O)Nc1sc2c(c1C(=O)NCc1ccco1)CCC(C(C)(C)C)C2 (stereo not given)	11µM*
O=c1cc(CN2CCCC(CCc3ccccc3C(F)(F)F)C2)[nH]c(=O)[nH]1 (stereo not given)	-12%
SMILES	Pf Dd2 inh
CSCC[C@@H]1NC(=O)c2cc(NC(=O)Cc3ccc4c(c3)OCC4)ccc2NC1=O	-2%
O=C(O)C[C@@H]1CCN(C(=O)Nc2ccc(OC(F)(F)F)cc2)C[C@@H]1CCN1CCOCC1	1%
COCCN1C(=O)c2cccn2CC1CNC(=O)Cc1cccc(OC)c1 (stereo not given)	-11%
O=C1NC[C@@H](CCC(=O)N2CCN(c3ccccc3)CC2)N2C[C@@H](NCc3ccc(CO)o3)C[C@@H]12	-3%
COc1cc(C2CC(=O)c3c([nH]c(C(=O)OC4CCCC4)c3C)C2)cc(OC)c1OC (stereo not given)	5.6µM*
CCOc1ccccc1CN1CCCCCCNC(=O)[C@@H]2CCC[C@@H]21	2.8µM*
CC1=C(C(=O)Nc2ccccc2)C(c2cc(C)ccc2C)N2C(CC(=O)N3CCCC3)=CSC2=N1 (stereo not given)	-1%
CN1C(=O)c2[nH]nc(-c3ccc(F)cc3)c2C1c1cccc(O)c1 (stereo not given)	-5%
O=C1CCCCCN1C1CCN(Cc2cccnc2)CC1	5%[44.1 µM]
CN1C(=O)c2ccc(NC(=O)C[C@H]3NC(=O)c4ccccc4NC3=O)cc2C1=O	-4%
COc1ccc(Cn2c3c(c(=O)n2Cc2ccccc2)CCN(Cc2cccnc2)C3)cc1	-4%
COCCN1CCC(N2CCN(S(=O)(=O)c3ccc(Cl)cc3C)CC2)C1=O (stereo not given)	-8%
COc1ccc([C@H]2C[C@@H](O)[C@@H](O)[C@@H]2NCc2cnn(C)c2)cc1	i
O=C(Nc1ccc2oc(-c3cccnc3)nc2c1)c1cccc(Br)c1	54%
Cc1cn2nc(C(=O)NCC(C)C)cc2c(N2CCCC2)n1	i
COc1ccc(CN2CCN3C(=O)N(Cc4ccccc4)C[C@H]3C2)cc1	i
Cc1cc2nc3n(c(=O)c2n1CC(=O)N1CCN(c2ccccc2F)CC1)CCCCC3	i
Cc1ccc(C(=O)N2CCN(C(=O)c3nnn4c3COC(c3ccc(Cl)cc3)C4)CC2)s1 (stereo not given)	2.8µM*
CC(C)C(=O)N1Cc2ccccc2CC2(CCN(CC3CCNCC3)C2)C1 (stereo not given)	2%
CCn1nccc1C(=O)N1C[C@@H]2CCCN3CCC[C@@H]([C@H]23)[C@H]1CCCC(=O)NCC1CC1	-19%
Cc1ncc(CO)c2c1Oc1nc(-c3ccc(Cl)cc3)nc(SCC(=O)N3CCCCC3)c1C2	3.2µM*
CN1CCN(C)c2cnc(-c3cnn(Cc4ccccc4)c3)cc2C1	i
COc1ccc(NC(=O)CCn2cnnn2)cc1NC(=O)c1ccccc1	-9%
CCC[C@@H]1CN(c2nc(SC)ncc2C(=O)OCC)C[C@H]1N(C)C	13µM*
Cc1ccc(CCN2CCCCC23Cc2ccccc2CN([S+](C)(=O)[O-])C3)cc1 (stereo not given)	10µM*
SMILES	Pf Dd2 inh
COc1ccccc1-c1nnc(C2CCN(S(=O)(=O)c3ccc(F)c(C)c3)CC2)o1	23%
CN1CC(=O)N(C2CCC2)Cc2c(NCCCO)ncnc21	23%[44.1 µM]
Cc1ccccc1CSc1nc2cccnc2n1Cc1ccc(C(=O)NC2CC2)cc1	i
O=C(NCc1ccccc1)C1CCCN(C2CCN(C(=O)c3ccco3)CC2)C1 (stereo not given)	-18%
CCc1ccc(CNC(=O)c2cc(-c3ccc(Cl)s3)nc3ccccc23)cc1	4%
O=C(NCCc1csc(-c2cnccn2)n1)C1CC2(CCNCC2)CN1 (stereo not given)	-13%
Cc1ccc(NC(=O)CSc2nc(C)c(Cc3ccccc3)c(=O)[nH]2)cc1C	-25%
COc1ccc(C(=O)N2CCC(N3CC4CC(C3)[C@H]3CCCC(=O)N3C4)CC2)c(OC)c1 (stereo not given in full)	0%
COCC(=O)NC[C@H]1Cn2c(-c3ccc(Cl)cc3)cnc2CO1	i
CCOC(=O)C1(C/C=C/c2ccccc2)CCCNC1 (stereo not given)	4µM*
CCN(CC)CCCNc1oc(/C=C/c2ccc(OC)c(OC)c2)nc1C#N	2.5µM*
CC(C)(Oc1nn(CC2CCOCC2)c2ccccc12)C(=O)NCC1CCOCC1	37%[44.1 µM]
Fc1ccc(C2Cn3nnc(-c4nc(-c5ccc(F)c(F)c5)no4)c3CO2)cc1 (stereo not given)	-12%
Cn1ncc2c(N3CCN(c4cccc(Cl)c4)CC3)ncnc21	8%
C[C@@H]1CN(C(=O)c2ccc(Cn3cnnn3)cc2)CC[C@@]1(O)C1CCOCC1	-7%
Cc1ccccc1OCc1ccc(-c2nc(C#N)c(NCc3cccnc3)o2)o1	-24%
COc1ccc(NC(=O)C2CC(=O)N(c3n[nH]c4cccc(F)c34)C2)c(OC)c1 (stereo not given)	-17%
CCn1cnnc1CC1CCN(C(=O)CCCC(=O)n2nc(C)c3ccccc32)CC1	i
O=C(Nc1ccnn1C1CCN(Cc2ccc(OC3CCCC3)cc2)CC1)C1CC1	-4%
